Measured values published in PubChem BioAssay (NCI).
This is part of a sample that, as a whole, favours compounds with a hit. Of some 79,000 tested, about 15% had one in any assay. Activity calls are given as the source filed them. Rule as the data show it: active = growth inhibition above about 70%; inactive = the rest.

How the values were obtained:
[1] = NCI Yeast Anticancer Drug Screen. Data for the wt1 strain (AID 149);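 also: 0% = growth of vehicle-treated wt1 cultures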; conditions: S. cerevisiae wt1 strain (SPY 50644) growth inhibition, hits give high values
Method in brief: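 wt1 yeast, compound-treated; % growth inhibition vs vehicle control.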

[2] = NCI Yeast Anticancer Drug Screen. Data for the rad50EPP+ strain (AID 151);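 also: 0% = growth of vehicle-treated control cultures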; conditions: S. cerevisiae rad50 mutant strain, hits give high values
Method in brief: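 Measured: growth inhibition of rad50EPP+ yeast. Reference: vehicle-treated controls. Screen uses strains with defined genetic alterations in DNA damage repair or cell cycle control.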

[3] = NCI Yeast Anticancer Drug Screen. Data for the mgt1 strain (AID 153); conditions: S. cerevisiae mgt1 mutant growth inhibition, hits give high values
Method in brief: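 Compounds were applied to mgt1 mutant yeast, and growth was then compared against vehicle-treated control cultures to give percent inhibition.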

[4] = NCI Yeast Anticancer Drug Screen. Data for the rad50 strain (AID 155);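 also: 0% = growth of vehicle-only cultures of the same strain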; conditions: S. cerevisiae rad50 strain growth inhibition, hits give high values
Method in brief: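 Genetically altered yeast (DNA repair pathway); compound treatment; growth inhibition vs vehicle ctrl.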

[5] = NCI Yeast Anticancer Drug Screen. Data for the mec2-1 strain (AID 157); conditions: S. cerevisiae mec2-1 strain, hits give high values
Method in brief: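 Compounds were applied to mec2-1 yeast cells. Their growth was then compared with that of vehicle-treated cultures to give growth inhibition.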

[6] = NCI Yeast Anticancer Drug Screen. Data for the rad14 strain (AID 159);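 also: 0% = growth of vehicle-treated control cultures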; conditions: S. cerevisiae rad14 strain growth inhibition, hits give high values
Method in brief: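 Test compounds were applied to a repair-deficient yeast strain. Its growth was then compared with that of cultures given vehicle alone, and inhibition was expressed relative to those controls.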

[7] = NCI Yeast Anticancer Drug Screen. Data for the sgs1 mgt1 strain (AID 161);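 also: 0% = growth of cultures given vehicle only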; conditions: S. cerevisiae sgs1 mgt1 strain, hits give high values
Method in brief: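 This yeast growth screen uses a strain with defined DNA-repair lesions; compound-treated growth is compared with vehicle-treated growth.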

[8] = NCI Yeast Anticancer Drug Screen. Data for the CLN2oe strain (AID 163);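 also: 0% = growth of vehicle-only control cultures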; conditions: S. cerevisiae CLN2oe strain, hits give high values
Method in brief: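 Cells of an engineered yeast line with disturbed cell-cycle regulation are treated with compound. Inhibition of growth is then calculated relative to the vehicle-treated reference.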

[9] = NCI Yeast Anticancer Drug Screen. Data for the cln2 rad14 strain (AID 165);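 also: 0% = growth equal to vehicle treated cultures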; conditions: S. cerevisiae cln2 rad14 strain, hits give high values
Method in brief: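 Strain: cln2 rad14 yeast, altered in cell cycle control and DNA damage repair. Read-out: growth inhibition vs vehicle.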

[10] = NCI Yeast Anticancer Drug Screen. Data for the bub3 strain (AID 167); conditions: S. cerevisiae bub3 mutant strain, hits give high values
Method in brief: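 Yeast carrying a defined mutation is treated with each compound, and growth is compared with that of vehicle-exposed cells to give inhibition.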

[11] = NCI Yeast Anticancer Drug Screen. Data for the wt2 strain (AID 169);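 also: 0% = growth of vehicle-treated yeast cultures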; conditions: S. cerevisiae wt2 strain growth inhibition, hits give high values
Method in brief: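 Growth of compound-treated yeast is measured and expressed as inhibition relative to vehicle-only controls.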

[12] = NCI Yeast Anticancer Drug Screen. Data for the mlh1 strain (AID 171);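 also: 0% = growth of vehicle-treated control cultures of the same strain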; conditions: S. cerevisiae mlh1 strain growth inhibition, hits give high values
Method in brief: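 Test agents were incubated with yeast bearing a defined DNA damage repair or cell cycle control alteration; values are growth inhibition normalised to vehicle-treated cultures.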

[13] = NCI Yeast Anticancer Drug Screen. Data for the mlh1 rad18 strain (AID 175); conditions: S. cerevisiae mlh1 rad18 strain growth inhibition, hits give high values
Method in brief: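 A repair-deficient yeast strain is exposed to test compound, and growth is scored relative to vehicle-treated controls.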

[14] = NCI Yeast Anticancer Drug Screen. Data for the rad18 strain (AID 177); conditions: S. cerevisiae rad18 mutant growth inhibition, hits give high values
Method in brief: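 DNA-repair-defective yeast; compound treatment; growth inhibition scored against vehicle.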

[15] = at 5.0 µM (retest, dose inferred, filed as 0.5)
[16] = at 50.0 µM (retest, dose inferred, filed as 5.0)

Measured: growth inhibition

C#CC1=CC(=O)C(OC)=CC1=O
inactive: [1]; at 1.2 µM -2% | [1]; at 3.7 µM -1% | [1]; at 11.0 µM 23% | [2]; at 1.2 µM 9% | [2]; at 3.7 µM 21% | [2]; at 11.0 µM 43% | [3]; at 1.2 µM 0% | [3]; at 3.7 µM 11% | [3]; at 11.0 µM 48% | [4]; at 1.2 µM 14% | [4]; at 3.7 µM 34% | [4]; [15] 53% | [4]; at 50.0 µM 30.4% | [5]; at 1.2 µM 0% | [5]; at 3.7 µM 14% | [5]; [15] 23% | [5]; at 50.0 µM 62% | [6]; at 1.2 µM 12% | [6]; at 3.7 µM 21% | [7]; [15] 54% | [7]; at 50.0 µM 32.5% | [8]; at 1.2 µM 2% | [8]; at 3.7 µM 14% | [8]; at 11.0 µM 29% | [9]; [15] 39% | [9]; at 50.0 µM 47.4% | [10]; at 1.2 µM -6% | [10]; at 3.7 µM 0% | [10]; [15] 21% | [10]; at 50.0 µM 65.2% | [11]; at 1.2 µM -6% | [11]; at 3.7 µM 2% | [11]; at 11.0 µM 48% | [12]; at 1.2 µM 3% | [12]; at 3.7 µM 16% | [13]; at 50.0 µM 66.2% | [14]; at 1.2 µM 40%
active: [1]; at 33.0 µM 90% | [1]; at 100.0 µM 98% | [2]; at 33.0 µM 95% | [2]; at 100.0 µM 98% | [3]; at 33.0 µM 99% | [3]; at 100.0 µM 99% | [4]; at 11.0 µM 94% | [4]; at 33.0 µM 98% | [4]; [16] 99% | [4]; at 100.0 µM 98% | [5]; at 11.0 µM 89% | [5]; at 33.0 µM 99% | [5]; [16] 99% | [5]; at 100.0 µM 99% | [6]; at 11.0 µM 82% | [6]; at 33.0 µM 99% | [6]; at 100.0 µM 99% | [7]; [16] 99% | [8]; at 33.0 µM 88% | [8]; at 100.0 µM 99% | [9]; [16] 99% | [10]; at 11.0 µM 88% | [10]; at 33.0 µM 99% | [10]; [16] 99% | [10]; at 100.0 µM 99% | [11]; at 33.0 µM 97% | [11]; at 100.0 µM 99% | [12]; at 11.0 µM 96% | [12]; at 33.0 µM 99% | [12]; at 100.0 µM 99% | [13]; [15] 77% | [13]; [16] 99% | [14]; at 3.7 µM 83% | [14]; at 11.0 µM 96% | [14]; at 33.0 µM 99% | [14]; at 100.0 µM 99%

Cc1ccc(C(C)C)c(C(=C2C=CC(=[N+](C)C)C=C2)c2c(C(C)C)ccc(C)c2O)c1O
inactive: [1]; at 1.2 µM 1% | [1]; at 3.7 µM -2% | [2]; at 1.2 µM -1% | [2]; at 3.7 µM 1% | [2]; at 11.0 µM -1% | [2]; at 33.0 µM -3% | [2]; at 100.0 µM -8% | [3]; at 1.2 µM -2% | [3]; at 3.7 µM 0% | [4]; at 1.2 µM 4% | [4]; at 3.7 µM 16% | [5]; at 1.2 µM -1% | [5]; at 3.7 µM 16% | [5]; [15] 53% | [6]; at 1.2 µM 1% | [6]; at 3.7 µM 19% | [7]; [15] 66% | [8]; at 1.2 µM 2% | [8]; at 3.7 µM 26% | [10]; at 1.2 µM 3% | [10]; at 3.7 µM 8% | [10]; [15] 35% | [11]; at 1.2 µM 1% | [11]; at 3.7 µM -1% | [12]; at 1.2 µM 0% | [12]; at 3.7 µM 8%
active: [1]; at 11.0 µM 98% | [1]; at 33.0 µM 95% | [1]; at 100.0 µM 86% | [3]; at 11.0 µM 98% | [3]; at 33.0 µM 94% | [3]; at 100.0 µM 85% | [4]; [15] 84% | [4]; at 11.0 µM 97% | [4]; at 33.0 µM 93% | [4]; [16] 93% | [4]; at 50.0 µM 96.7% | [4]; at 100.0 µM 81% | [5]; at 11.0 µM 98% | [5]; at 33.0 µM 96% | [5]; [16] 96% | [5]; at 50.0 µM 97.5% | [5]; at 100.0 µM 88% | [6]; at 11.0 µM 98% | [6]; at 33.0 µM 94% | [6]; at 100.0 µM 85% | [7]; [16] 96% | [7]; at 50.0 µM 97.3% | [8]; at 11.0 µM 97% | [8]; at 33.0 µM 93% | [8]; at 100.0 µM 75% | [10]; at 11.0 µM 97% | [10]; at 33.0 µM 93% | [10]; [16] 97% | [10]; at 50.0 µM 95.3% | [10]; at 100.0 µM 81% | [11]; at 11.0 µM 97% | [11]; at 33.0 µM 94% | [11]; at 100.0 µM 83% | [12]; at 11.0 µM 97%
